Test results as given in PubChem BioAssay AID1053173 (Broad Institute, 2014).
In all, about 1,500 compounds went through this assay and about 390 (26%) were called active. A selection follows. Entries with a potency or affinity are not part of this list. Unmarked numbers belong to inactive results. How the calls were made is not given here.

Target: Histone-lysine N-methyltransferase NSD2 (Homo sapiens) (UniProt O96028)
Assay: NSD2 methyltransferase inhibitors, dose response, biochemical, AlphaScreen, cherry-picked samples (AID 1053173);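 further: 0% = neutral control wells and -100% = positive control wells on each plate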
Details: NSD2 H4 peptide methylation, 120 min; series mostly up to 10 µM; activity change, negative = inhibition: at the top concentration

Sequence of Histone-lysine N-methyltransferase NSD2 (Homo sapiens) (O96028 whole entry, looked up): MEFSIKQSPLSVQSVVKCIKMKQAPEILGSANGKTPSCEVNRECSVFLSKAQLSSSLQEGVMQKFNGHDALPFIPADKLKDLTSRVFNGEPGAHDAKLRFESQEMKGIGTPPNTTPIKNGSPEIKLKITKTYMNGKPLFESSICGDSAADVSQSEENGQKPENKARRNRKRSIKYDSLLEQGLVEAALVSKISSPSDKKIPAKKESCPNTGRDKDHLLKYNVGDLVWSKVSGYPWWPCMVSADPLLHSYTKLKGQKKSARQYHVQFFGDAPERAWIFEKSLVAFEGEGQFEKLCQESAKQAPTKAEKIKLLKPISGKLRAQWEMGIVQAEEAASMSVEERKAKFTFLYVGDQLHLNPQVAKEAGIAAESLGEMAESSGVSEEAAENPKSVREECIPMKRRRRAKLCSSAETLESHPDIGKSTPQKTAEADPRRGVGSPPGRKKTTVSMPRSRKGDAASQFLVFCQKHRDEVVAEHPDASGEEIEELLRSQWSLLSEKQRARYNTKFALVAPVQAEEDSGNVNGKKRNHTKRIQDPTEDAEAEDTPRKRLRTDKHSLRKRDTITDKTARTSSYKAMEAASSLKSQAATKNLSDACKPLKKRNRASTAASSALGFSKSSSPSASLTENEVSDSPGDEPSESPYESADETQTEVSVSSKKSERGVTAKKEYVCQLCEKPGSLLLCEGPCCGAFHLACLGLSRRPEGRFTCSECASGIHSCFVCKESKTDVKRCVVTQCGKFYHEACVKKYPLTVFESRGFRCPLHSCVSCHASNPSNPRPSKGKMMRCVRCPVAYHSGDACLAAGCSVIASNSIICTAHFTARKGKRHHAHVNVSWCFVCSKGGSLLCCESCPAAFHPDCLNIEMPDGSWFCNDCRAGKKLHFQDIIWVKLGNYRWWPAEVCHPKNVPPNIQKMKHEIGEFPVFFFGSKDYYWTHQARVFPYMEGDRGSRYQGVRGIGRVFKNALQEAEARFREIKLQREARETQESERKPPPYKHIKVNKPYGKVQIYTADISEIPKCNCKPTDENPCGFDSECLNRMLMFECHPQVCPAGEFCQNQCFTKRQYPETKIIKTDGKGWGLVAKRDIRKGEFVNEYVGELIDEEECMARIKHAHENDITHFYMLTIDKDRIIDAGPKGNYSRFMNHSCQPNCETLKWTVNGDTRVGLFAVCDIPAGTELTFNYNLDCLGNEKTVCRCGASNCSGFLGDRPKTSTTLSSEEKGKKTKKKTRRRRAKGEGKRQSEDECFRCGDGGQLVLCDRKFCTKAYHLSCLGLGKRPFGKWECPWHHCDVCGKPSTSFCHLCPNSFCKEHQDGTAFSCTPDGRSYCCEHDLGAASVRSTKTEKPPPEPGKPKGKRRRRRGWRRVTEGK

Compared with `COc1ccc(C2C(C(=O)/C=C/c3ccco3)=C(O)C(=O)N2CCN2CCOCC2)cc1OC` (centres undefined), `COc1ccc(CCNC(=O)Nc2ccc3c(c2)c(=O)n(C)n3CC=C(C)C)cc1OC` is lower in “activity change, negative = inhibition” value: 2.35% for the first, 1.5% for the second.

First: CCc1nnc(NC(=O)c2ccc3ccccc3n2)s1
Second: CCc1nnc(NC(=O)c2ccc(COc3ccccc3)o2)s1
The “activity change, negative = inhibition” value of the first is lower: -0.466% for the first, 0.577% for the second.

Compared with `CCC1(c2ccc(F)cc2)NC(=O)N(CC(=O)N(CCC#N)c2ccccc2)C1=O` (centres undefined), `Cc1[nH]n(-c2ccccc2)c(=O)c1C(C[N+](=O)[O-])c1ccc(F)cc1` (centres undefined) is higher in “activity change, negative = inhibition” value: -0.318% for the first, 1.48% for the second.

Compared with `Cc1ccc(S(=O)(=O)N(C)C)cc1NC(=O)/C=C/c1cccs1`, `CN(C)c1cccc2c1c(NC(=O)Nc1ccccc1)nn2C` is lower in “activity change, negative = inhibition” value: 1.54% for the first, -5.26% for the second.

Compared with `CC1(C)Cc2sc3c(=O)[nH]c(=S)[nH]c3c2CO1`, `CN(C)CCNc1nc(-c2ccco2)c2c(c1C#N)CC(C)(C)OC2` is lower in “activity change, negative = inhibition” value: 1.02% for the first, -1.66% for the second.

First: CCOc1ccc(N2CC(C(=O)NCCc3c[nH]c4ccc(OC)cc34)CC2=O)cc1 (centres undefined)
Second: COc1ccc(CCNC(=O)C2CCN(C(=O)c3ccccc3C)CC2)cc1
The “activity change, negative = inhibition” value of the first is higher: 0.809% for the first, 0.092% for the second.

Going from `Cc1ccc(NC(=O)Cn2nnc(C(=O)NCc3ccccc3)c2N)cc1C` to `CC(=O)N1CCN(Cc2nc3cc(NC(=O)Cn4nc(C)c5ccccc5c4=O)ccc3n2C)CC1`, the “activity change, negative = inhibition” value rises from -0.362% to 1.58%.

Going from `Cc1cc(C(=O)COC(=O)c2ccc([N+](=O)[O-])o2)c(C)n1CC1CCCO1` (centres undefined) to `CCN(CC)C(=O)COC(=O)C1=NN(c2cc(C)ccc2C)C(=O)CC1`, the “activity change, negative = inhibition” value rises from -9.09% to -3.17%.

Compared with `COc1ccc(C(c2c(C)[nH]n(-c3ccccc3)c2=O)c2c(C)[nH]n(-c3ccccc3)c2=O)cc1OC`, `Cc1ccc(C(C[N+](=O)[O-])c2c(C)[nH]n(-c3ccccc3)c2=O)cc1` (centres undefined) is higher in “activity change, negative = inhibition” value: -9% for the first, -2.59% for the second.

Compared with `C/C(CC(=O)Nc1ccccn1)=N\NC(=O)C(=O)Nc1cccc(Cl)c1C`, `COCCN(C(=O)CCC(=O)Nc1ccccn1)C(C(=O)NC(C)C)c1ccc(C)cc1` (centres undefined) is lower in “activity change, negative = inhibition” value: -0.689% for the first, -2.62% for the second.

Going from `COC(=O)CCCC(=O)NC1CC(C)(C)Cc2c1cnn2-c1ccc(C)cc1` (centres undefined) to `Cc1cccc(N(CC(=O)NC(C)(C)C)C(=O)CS(=O)CC(=O)Nc2ccc3c(c2)OCO3)c1` (centres undefined), the “activity change, negative = inhibition” value rises from -0.494% to 0.013%.

First: Cc1cccc(-c2nnc(SCC(=O)c3ccc(O)cc3O)n2C)c1
Second: C=CCn1c(SCc2ccc(C#N)cc2)nnc1-c1ccc(C)cc1
The “activity change, negative = inhibition” value of the first is higher: 0.938% for the first, -2.38% for the second.

Compared with `C=CCn1c(SCC(=O)N2CCN(c3ccccc3)CC2)nnc1-c1ccco1`, `O=C(c1ccc(N2CCOCC2)c([N+](=O)[O-])c1)N1CCN(Cc2ccccc2)CC1` is higher in “activity change, negative = inhibition” value: -4.63% for the first, -3.51% for the second.

Compared with `O=C(c1ccc2c(c1)OCO2)C1CCCN(Cc2ccc3cccc(F)c3n2)C1` (centres undefined), `O=C(NCc1cccnc1)c1ccc2c(c1)OCO2` is lower in “activity change, negative = inhibition” value: -1.24% for the first, -4.15% for the second.

First: CCNc1ccccc(C(=O)/C=C/c2ccc3c(c2)OCO3)c1=O
Second: CS(=O)(=O)N(CC(=O)NCc1ccc2c(c1)OCO2)c1cccc(Cl)c1
The “activity change, negative = inhibition” value of the first is lower: -2.99% for the first, 0.858% for the second.

Compared with `CC(Cc1c[nH]c2ccccc12)C(=O)NCc1ccco1` (centres undefined), `CC(Oc1ccc(Cl)cc1Cl)C(=O)NC(Cc1ccccc1)C(=O)O` (centres undefined) is higher in “activity change, negative = inhibition” value: -7.92% for the first, 4.79% for the second.

Compared with `CCOC(=O)N1CCN(C2=Nc3cccc4cccc2c34)CC1`, `CCCCN1C(=O)C(=Nc2cccc3cnccc23)c2ccccc21` is lower in “activity change, negative = inhibition” value: 0.355% for the first, -3.19% for the second.

Compared with `CSc1ncccc1C(=O)Nc1nc2c(C)cccc2s1`, `CCCc1cc(Nc2ccccc2C)n2ncnc2n1` is higher in “activity change, negative = inhibition” value: 4.37% for the first, 6.66% for the second.

Going from `Nc1ncnc(NCc2ccccc2)c1[N+](=O)[O-]` to `NC(=O)c1[nH]cnc1N=NN(CCO)Cc1ccccc1`, the “activity change, negative = inhibition” value rises from 0.484% to 0.49%.

Going from `COc1ccc(COc2ncnc3ccc(Br)cc23)cc1F` to `OC(COc1ccc2ccccc2c1Cl)CN1CCOCC1` (centres undefined), the “activity change, negative = inhibition” value falls from 1.25% to -1.1%.

Going from `[O-][n+]1cccc2c(Br)cc(Br)c(O)c21` to `CCN(CC)Cc1c(O)c(Cl)cc2c(C)cc(=O)oc12`, the “activity change, negative = inhibition” value falls from -3.88% to -7.42%.

Going from `CCCCN(CC)CCNC(=O)CN(C)S(=O)(=O)c1ccc2c(c1)c(=O)n(C)c(=O)n2C` to `CCN1C(=O)c2ccccc2S(=O)(=O)c2ccc(C(=O)NC(C)C)cc21`, the “activity change, negative = inhibition” value rises from -9.9% to -0.906%.

Going from `Cc1ccc(C(=O)Nc2ccc(CC(=O)O)cc2)o1` to `O=C(CSc1nnc2ccccn12)NNC(=O)c1ccc([N+](=O)[O-])cc1`, the “activity change, negative = inhibition” value rises from -1.83% to -0.222%.

Going from `N#Cc1c(SCC(=O)OCc2ccccc2)nsc1SCC(=O)OCc1ccccc1` to `COc1ccc(C2CC(c3ccc(Cl)cc3)=NN2C(C)=O)cc1` (centres undefined), the “activity change, negative = inhibition” value rises from -2.54% to -1.06%.

Compared with `Cc1cc(Cl)ccc1OCCCC(=O)N1CCOCC1`, `O=C1CC(N2CCOCC2)=NN1c1ccc([N+](=O)[O-])cc1` is lower in “activity change, negative = inhibition” value: 1.3% for the first, -2.73% for the second.

Going from `O=S(=O)(c1ccc(-c2nnco2)cc1)N1CCCCC1` to `Cc1ccnc(N2CCC(C(=O)NC3CCCCCC3)CC2)n1`, the “activity change, negative = inhibition” value rises from -4.33% to -2.18%.

First: c1cc(-c2ccoc2)n2ccnc2c1
Second: CC1CN(Cc2c(O)ccc3c(=O)c(-c4ccccc4Cl)coc23)CC(C)O1 (centres undefined)
The “activity change, negative = inhibition” value of the first is lower: -3.71% for the first, 0.635% for the second.
